What was measured:
[1] = biological target: Calcium/calmodulin-dependent protein kinase type 1 (Homo sapiens) (UniProt Q14012); conditions: at 1 µM
[2] = biological target: Calcium/calmodulin-dependent protein kinase type 1 (Homo sapiens) (UniProt Q14012); conditions: at 10 µM
[3] = biological target: Calcium/calmodulin-dependent protein kinase type II subunit beta (Homo sapiens) (UniProt Q13554); conditions: at 10 µM
[4] = biological target: Calcium/calmodulin-dependent protein kinase type II subunit delta (Homo sapiens) (UniProt Q13557); conditions: at 1 µM
[5] = biological target: Calcium/calmodulin-dependent protein kinase type II subunit delta (Homo sapiens) (UniProt Q13557); conditions: at 10 µM
[6] = biological target: Death-associated protein kinase 1 (Homo sapiens) (UniProt P53355); conditions: at 1 µM
[7] = biological target: Death-associated protein kinase 1 (Homo sapiens) (UniProt P53355); conditions: at 10 µM
[8] = biological target: Calcium/calmodulin-dependent protein kinase type II subunit beta (Homo sapiens) (UniProt Q13554); conditions: at 1 µM
[9] = biological target: Calcium/calmodulin-dependent protein kinase type II subunit gamma (Homo sapiens) (UniProt Q13555); conditions: at 1 µM
[10] = biological target: Calcium/calmodulin-dependent protein kinase type II subunit gamma (Homo sapiens) (UniProt Q13555); conditions: at 10 µM
[11] = biological target: T1, Calcium/calmodulin-dependent protein kinase type IV (Homo sapiens) (UniProt Q16566); conditions: at 1 µM
T1 sequence (whole entry): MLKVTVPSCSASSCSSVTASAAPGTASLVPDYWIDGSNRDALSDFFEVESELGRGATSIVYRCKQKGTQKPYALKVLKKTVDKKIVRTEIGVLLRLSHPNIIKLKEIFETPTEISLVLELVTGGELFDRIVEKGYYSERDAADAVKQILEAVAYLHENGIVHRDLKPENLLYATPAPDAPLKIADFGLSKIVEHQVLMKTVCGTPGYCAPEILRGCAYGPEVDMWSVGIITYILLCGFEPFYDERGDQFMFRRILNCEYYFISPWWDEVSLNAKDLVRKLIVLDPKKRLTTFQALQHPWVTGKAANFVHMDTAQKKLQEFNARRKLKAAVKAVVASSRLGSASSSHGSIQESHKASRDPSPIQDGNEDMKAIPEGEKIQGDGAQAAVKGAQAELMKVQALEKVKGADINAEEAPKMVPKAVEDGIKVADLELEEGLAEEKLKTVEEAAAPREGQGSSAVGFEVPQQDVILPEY

[12] = biological target: T1, Calcium/calmodulin-dependent protein kinase type IV (Homo sapiens); conditions: at 10 µM
[13] = biological target: Death-associated protein kinase 2 (Homo sapiens) (UniProt Q9UIK4); conditions: at 1 µM
[14] = biological target: Death-associated protein kinase 2 (Homo sapiens) (UniProt Q9UIK4); conditions: at 10 µM
[15] = biological target: T2, Discoidin domain-containing receptor 2 (Homo sapiens) (UniProt Q16832); conditions: at 1 µM
T2 sequence (whole entry): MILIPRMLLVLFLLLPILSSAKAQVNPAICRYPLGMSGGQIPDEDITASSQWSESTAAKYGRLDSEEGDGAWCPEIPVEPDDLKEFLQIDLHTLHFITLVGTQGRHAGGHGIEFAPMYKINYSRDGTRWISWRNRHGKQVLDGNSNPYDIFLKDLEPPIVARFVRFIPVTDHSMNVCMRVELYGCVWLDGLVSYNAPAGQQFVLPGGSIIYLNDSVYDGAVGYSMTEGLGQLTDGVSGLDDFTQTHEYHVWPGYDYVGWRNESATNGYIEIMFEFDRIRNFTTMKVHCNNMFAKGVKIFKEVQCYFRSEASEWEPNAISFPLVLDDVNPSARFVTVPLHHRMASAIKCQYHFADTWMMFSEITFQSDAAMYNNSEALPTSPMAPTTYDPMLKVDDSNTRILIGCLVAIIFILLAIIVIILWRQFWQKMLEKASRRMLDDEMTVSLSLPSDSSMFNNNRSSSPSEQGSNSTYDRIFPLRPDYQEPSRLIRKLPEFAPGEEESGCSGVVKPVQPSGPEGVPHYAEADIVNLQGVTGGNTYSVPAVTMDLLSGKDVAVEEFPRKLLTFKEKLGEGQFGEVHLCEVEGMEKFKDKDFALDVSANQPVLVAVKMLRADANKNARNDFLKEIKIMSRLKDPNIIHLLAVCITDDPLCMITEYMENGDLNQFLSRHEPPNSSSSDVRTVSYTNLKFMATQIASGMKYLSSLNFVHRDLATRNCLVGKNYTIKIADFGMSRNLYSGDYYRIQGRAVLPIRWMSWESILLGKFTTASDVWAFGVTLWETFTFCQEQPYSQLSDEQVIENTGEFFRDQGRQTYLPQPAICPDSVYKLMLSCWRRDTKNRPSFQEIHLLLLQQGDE

[16] = biological target: T2, Discoidin domain-containing receptor 2 (Homo sapiens); conditions: at 10 µM
[17] = biological target: T3, Serine/threonine-protein kinase DCLK2 (Homo sapiens) (UniProt Q8N568); conditions: at 1 µM
T3 sequence (whole entry): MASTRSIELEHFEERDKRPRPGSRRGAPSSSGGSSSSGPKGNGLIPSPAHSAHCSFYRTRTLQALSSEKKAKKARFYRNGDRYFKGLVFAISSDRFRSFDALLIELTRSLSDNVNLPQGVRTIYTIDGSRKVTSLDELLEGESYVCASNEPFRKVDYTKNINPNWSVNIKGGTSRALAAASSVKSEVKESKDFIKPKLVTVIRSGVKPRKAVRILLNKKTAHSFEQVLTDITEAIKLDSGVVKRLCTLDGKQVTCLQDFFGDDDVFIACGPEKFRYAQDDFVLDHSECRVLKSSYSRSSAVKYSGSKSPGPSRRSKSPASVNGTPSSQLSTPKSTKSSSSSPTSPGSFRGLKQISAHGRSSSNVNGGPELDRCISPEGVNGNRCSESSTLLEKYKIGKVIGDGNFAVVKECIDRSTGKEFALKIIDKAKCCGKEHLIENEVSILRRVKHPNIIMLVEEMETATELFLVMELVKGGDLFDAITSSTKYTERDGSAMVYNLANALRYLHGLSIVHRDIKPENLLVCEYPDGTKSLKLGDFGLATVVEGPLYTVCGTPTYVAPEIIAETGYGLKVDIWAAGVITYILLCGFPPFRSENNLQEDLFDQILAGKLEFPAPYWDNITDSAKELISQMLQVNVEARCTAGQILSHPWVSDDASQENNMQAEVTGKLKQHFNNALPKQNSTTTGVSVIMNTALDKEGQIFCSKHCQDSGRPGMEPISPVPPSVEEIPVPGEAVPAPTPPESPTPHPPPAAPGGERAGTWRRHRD

[18] = biological target: T3, Serine/threonine-protein kinase DCLK2 (Homo sapiens); conditions: at 10 µM
[19] = biological target: T4, Myotonin-protein kinase (Homo sapiens) (UniProt Q09013); conditions: at 1 µM
T4 sequence (whole entry): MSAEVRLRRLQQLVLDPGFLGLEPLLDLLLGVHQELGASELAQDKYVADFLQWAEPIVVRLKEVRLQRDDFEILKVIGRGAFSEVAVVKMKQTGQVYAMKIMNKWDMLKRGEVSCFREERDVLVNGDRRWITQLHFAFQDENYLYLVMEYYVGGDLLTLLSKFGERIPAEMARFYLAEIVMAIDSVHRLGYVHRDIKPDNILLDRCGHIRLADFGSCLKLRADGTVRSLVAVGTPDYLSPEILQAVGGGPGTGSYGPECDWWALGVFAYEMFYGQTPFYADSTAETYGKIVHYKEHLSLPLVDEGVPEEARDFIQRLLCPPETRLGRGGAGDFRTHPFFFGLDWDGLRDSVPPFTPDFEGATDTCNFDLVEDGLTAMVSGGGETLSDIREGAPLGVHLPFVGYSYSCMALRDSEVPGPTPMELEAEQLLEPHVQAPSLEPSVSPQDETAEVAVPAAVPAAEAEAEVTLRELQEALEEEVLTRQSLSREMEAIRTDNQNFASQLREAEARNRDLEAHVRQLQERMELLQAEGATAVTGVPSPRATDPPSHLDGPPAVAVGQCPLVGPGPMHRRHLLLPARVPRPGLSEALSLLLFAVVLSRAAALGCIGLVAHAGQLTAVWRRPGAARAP

[20] = biological target: T4, Myotonin-protein kinase (Homo sapiens); conditions: at 10 µM

Calcium/calmodulin-dependent protein kinase type II subunit gamma (Homo sapiens), sequence (Q13555 whole entry): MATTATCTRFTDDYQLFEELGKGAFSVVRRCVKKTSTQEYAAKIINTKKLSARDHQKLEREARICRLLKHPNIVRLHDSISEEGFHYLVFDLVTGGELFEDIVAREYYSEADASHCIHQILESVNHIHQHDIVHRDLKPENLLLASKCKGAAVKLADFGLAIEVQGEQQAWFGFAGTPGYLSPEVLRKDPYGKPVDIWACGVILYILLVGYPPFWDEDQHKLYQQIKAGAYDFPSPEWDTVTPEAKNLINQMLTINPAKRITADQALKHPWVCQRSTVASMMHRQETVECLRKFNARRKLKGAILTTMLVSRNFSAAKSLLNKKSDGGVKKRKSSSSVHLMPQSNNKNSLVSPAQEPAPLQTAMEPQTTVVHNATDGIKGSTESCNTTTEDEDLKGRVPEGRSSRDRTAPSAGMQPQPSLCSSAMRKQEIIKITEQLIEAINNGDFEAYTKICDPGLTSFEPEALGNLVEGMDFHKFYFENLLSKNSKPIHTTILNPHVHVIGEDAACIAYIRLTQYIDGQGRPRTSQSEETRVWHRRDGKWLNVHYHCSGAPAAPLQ
Calcium/calmodulin-dependent protein kinase type II subunit delta (Homo sapiens), sequence (Q13557 whole entry): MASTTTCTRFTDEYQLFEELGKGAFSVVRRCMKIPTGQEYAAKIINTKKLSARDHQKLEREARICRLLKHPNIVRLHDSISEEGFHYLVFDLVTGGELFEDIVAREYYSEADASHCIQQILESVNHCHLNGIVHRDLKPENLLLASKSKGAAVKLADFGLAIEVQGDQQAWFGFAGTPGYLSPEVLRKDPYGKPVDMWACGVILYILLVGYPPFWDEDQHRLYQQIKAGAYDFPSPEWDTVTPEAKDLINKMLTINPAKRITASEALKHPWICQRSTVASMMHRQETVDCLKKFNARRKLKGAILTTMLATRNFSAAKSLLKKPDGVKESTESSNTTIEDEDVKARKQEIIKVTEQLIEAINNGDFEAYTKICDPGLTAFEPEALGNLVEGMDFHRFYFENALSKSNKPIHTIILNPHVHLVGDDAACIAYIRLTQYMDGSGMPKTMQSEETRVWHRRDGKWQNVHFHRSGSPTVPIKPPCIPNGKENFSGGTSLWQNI
Death-associated protein kinase 2 (Homo sapiens), sequence (Q9UIK4 whole entry, looked up, the tested form may be a part): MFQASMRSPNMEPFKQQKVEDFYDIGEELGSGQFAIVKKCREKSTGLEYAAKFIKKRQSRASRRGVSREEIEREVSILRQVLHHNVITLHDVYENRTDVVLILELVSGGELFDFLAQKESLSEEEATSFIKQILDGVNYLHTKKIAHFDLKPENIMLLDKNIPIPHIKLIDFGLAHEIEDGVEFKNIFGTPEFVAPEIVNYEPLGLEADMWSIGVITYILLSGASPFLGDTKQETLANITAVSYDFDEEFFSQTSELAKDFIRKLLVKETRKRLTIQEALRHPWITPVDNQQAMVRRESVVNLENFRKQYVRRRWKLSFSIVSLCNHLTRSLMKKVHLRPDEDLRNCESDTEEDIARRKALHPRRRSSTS
Calcium/calmodulin-dependent protein kinase type 1 (Homo sapiens), sequence (Q14012 whole entry, looked up): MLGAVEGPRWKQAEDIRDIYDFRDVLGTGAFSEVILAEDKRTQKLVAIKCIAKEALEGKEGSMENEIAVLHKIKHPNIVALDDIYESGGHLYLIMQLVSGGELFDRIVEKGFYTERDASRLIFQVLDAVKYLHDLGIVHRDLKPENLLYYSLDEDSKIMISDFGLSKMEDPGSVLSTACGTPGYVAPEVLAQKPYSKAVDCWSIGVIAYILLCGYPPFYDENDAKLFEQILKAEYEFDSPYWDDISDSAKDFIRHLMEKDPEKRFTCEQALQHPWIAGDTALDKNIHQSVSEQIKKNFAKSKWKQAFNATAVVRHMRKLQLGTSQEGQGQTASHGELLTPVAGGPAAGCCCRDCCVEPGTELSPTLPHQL
Calcium/calmodulin-dependent protein kinase type II subunit beta (Homo sapiens), sequence (Q13554 whole entry): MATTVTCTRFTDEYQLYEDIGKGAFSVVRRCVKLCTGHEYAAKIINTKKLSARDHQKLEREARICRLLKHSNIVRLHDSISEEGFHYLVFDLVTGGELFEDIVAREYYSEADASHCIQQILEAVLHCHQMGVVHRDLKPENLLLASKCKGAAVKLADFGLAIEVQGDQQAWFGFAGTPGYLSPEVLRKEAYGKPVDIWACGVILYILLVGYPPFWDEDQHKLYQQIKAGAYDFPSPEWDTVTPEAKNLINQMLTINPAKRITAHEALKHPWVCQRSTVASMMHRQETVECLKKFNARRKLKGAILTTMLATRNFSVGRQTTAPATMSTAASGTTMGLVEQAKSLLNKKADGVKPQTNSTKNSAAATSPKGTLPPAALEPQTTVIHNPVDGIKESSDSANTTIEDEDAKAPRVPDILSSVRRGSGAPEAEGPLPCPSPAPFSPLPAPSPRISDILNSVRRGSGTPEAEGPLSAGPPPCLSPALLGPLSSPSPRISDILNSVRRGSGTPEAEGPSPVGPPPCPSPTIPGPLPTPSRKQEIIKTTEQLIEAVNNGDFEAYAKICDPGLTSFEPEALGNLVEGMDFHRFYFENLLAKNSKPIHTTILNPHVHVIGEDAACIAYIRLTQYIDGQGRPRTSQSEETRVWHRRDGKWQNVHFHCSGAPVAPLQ
Death-associated protein kinase 1 (Homo sapiens), sequence (P53355 whole entry, looked up): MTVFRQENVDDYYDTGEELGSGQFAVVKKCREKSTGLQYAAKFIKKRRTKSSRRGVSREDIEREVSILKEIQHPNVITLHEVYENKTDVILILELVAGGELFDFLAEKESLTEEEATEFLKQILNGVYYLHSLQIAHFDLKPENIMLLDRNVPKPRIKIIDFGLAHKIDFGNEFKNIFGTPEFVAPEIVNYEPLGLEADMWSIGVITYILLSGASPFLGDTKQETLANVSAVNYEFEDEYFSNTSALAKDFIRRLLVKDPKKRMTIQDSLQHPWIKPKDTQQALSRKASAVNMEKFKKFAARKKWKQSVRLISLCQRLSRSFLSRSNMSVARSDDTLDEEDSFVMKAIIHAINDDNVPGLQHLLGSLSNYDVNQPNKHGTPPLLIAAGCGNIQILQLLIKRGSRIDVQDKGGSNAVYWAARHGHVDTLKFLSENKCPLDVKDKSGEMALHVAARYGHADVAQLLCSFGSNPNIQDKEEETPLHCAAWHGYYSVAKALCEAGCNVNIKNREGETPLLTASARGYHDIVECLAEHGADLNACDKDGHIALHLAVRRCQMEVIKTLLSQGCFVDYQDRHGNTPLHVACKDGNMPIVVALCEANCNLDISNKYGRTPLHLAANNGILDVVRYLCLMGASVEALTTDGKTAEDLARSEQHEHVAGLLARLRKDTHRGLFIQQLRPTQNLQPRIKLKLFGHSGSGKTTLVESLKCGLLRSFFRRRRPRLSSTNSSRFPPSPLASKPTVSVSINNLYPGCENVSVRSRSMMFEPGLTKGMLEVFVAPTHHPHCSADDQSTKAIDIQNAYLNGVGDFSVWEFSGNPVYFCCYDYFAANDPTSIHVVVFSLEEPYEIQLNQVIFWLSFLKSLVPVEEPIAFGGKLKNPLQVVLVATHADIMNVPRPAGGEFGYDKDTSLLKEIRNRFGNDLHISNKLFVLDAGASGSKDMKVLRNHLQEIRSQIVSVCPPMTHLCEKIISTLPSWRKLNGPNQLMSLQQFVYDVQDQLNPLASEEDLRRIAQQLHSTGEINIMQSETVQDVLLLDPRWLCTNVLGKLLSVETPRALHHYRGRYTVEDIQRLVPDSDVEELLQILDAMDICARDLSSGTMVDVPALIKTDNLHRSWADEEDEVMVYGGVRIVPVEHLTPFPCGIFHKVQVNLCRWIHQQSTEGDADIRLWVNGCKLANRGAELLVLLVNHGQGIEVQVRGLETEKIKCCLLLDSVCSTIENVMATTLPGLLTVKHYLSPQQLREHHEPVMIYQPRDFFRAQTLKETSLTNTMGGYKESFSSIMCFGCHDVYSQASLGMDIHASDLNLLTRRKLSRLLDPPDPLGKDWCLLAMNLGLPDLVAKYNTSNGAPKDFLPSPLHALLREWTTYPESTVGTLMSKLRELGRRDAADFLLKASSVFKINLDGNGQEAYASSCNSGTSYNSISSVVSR

| SMILES | residual activity [1] [%] | residual activity [2] [%] | residual activity [3] [%] | residual activity [4] [%] | residual activity [5] [%] | residual activity [6] [%] | residual activity [7] [%] | residual activity [8] [%] | residual activity [9] [%] | residual activity [10] [%] | residual activity [11] [%] | residual activity [12] [%] | residual activity [13] [%] | residual activity [14] [%] | residual activity [15] [%] | residual activity [16] [%] | residual activity [17] [%] | residual activity [18] [%] | residual activity [19] [%] | residual activity [20] [%] |
| --- | --- | --- | --- | --- | --- | --- | --- | --- | --- | --- | --- | --- | --- | --- | --- | --- | --- | --- | --- | --- |
| CCc1nc(-c2ccc(OC)cc2)[nH]c1-c1ccncc1 | 108 | 101 | 76 | 110 | 80 | 101 | 100 | – | – | – | – | – | – | – | – | – | – | – | – | – |
| O=C1NC(=O)c2c1c1c3ccccc3n3c1c1c2c2ccccc2n1C1CCC3O1 | 63 | 48 | 32 | -1 | 5 | 49 | 60 | 32 | 0 | 1 | 90 | 100 | 54 | 20 | 77 | 81 | – | – | – | – |
| CC(C)(C)n1nc(Cc2cccc3ccccc23)c2c(N)ncnc21 | – | – | – | – | – | 86 | – | – | – | – | – | – | – | – | – | – | – | – | – | – |
| N#C/C(=C(\N)Sc1ccc(N)cc1)c1ccccc1C(F)(F)F | – | – | – | – | – | 84 | – | – | – | – | – | – | – | – | – | – | – | – | – | – |
| COc1ccc2c(c1)/C(=C/c1cnc[nH]1)C(=O)N2 | – | 77 | – | 42 | 8 | 100 | 97 | – | 49 | 10 | – | – | – | 51 | – | – | – | – | – | – |
| O=C1Nc2ccc3ncsc3c2/C1=C/c1c[nH]cn1 | 72 | 22 | 3 | 18 | 4 | 85 | 63 | 13 | 21 | -1 | 80 | 24 | 71 | 32 | 113 | 82 | 55 | 17 | 120 | 105 |
| COc1ccc2c(c[n+](C)c3c4cc5c(cc4ccc23)OCO5)c1OC | – | 86 | 55 | – | 85 | 94 | 71 | 80 | – | 70 | – | 69 | 99 | 91 | – | – | 98 | 90 | 111 | 126 |
| COC(=O)[C@@]1(O)C[C@H]2O[C@]1(C)n1c3ccccc3c3c4c(c5c6ccccc6n2c5c31)C(=O)NC4 | 6 | 1 | -1 | 0 | 1 | 48 | 10 | 0 | 1 | 0 | 24 | 11 | 12 | -3 | 56 | 17 | 75 | 41 | 116 | 65 |
| COc1cc2ncnc(N3CCN(C(=O)Nc4ccc(Oc5ccccc5)cc4)CC3)c2cc1OC | – | – | – | – | – | 90 | – | – | – | – | – | – | – | – | – | – | – | – | – | – |
| O=[N+]([O-])/C=C/c1ccc2c(c1)OCO2 | 108 | 84 | 84 | 109 | 97 | 85 | 90 | 90 | 107 | 100 | 132 | 14 | 95 | 127 | 100 | 97 | 63 | 68 | 137 | 134 |
